Screening results from PubChem BioAssay.
CHX counter – Cycloheximide Counterscreen for Small Molecule Inhibitors of Shiga Toxin | AID 2314, 2010 | cell reporter, cycloheximide protein synthesis inhibition counterscreen | max response, % | actives 12% (n = 300,000); in the data active = max response mostly above about 13%, no sharp cut-off; inactive = mostly below about 14%; also: read at 38.3 µM for the half of the compounds with a filed dose; 0% is about no effect
AMA1-RON2 inh – qHTS for Inhibitors of AMA1-RON; Towards Development of Antimalarial Drug Lead: Primary Screen; actives 0.2% (n = 360,000); AlphaScreen AMA1-biotinylated RON2 peptide binding; Potency, µM (titrated, usually from 58.2 µM), for inactives: top-dose activity change, negative = inhibition, most hits filed as inhibitors;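 also: potency is read from the fitted curve at half-maximal effect; 0% = vehicle wells and -100% = peptide control; nearly all actives have a fitted effect of over 45% in size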
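AMA1 (3D7) with his tag at 25 nM final met compounds first, then biotinylated RON2 peptide at 25 nM; detection used donor plus acceptor beads, 10 µg/mL apiece, read by AlphaScreen after 30 min at room temperature.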
Pf growth 96h – Primary qHTS for delayed death inhibitors of the malarial parasite plastid, 96 hour incubation. actives 6.9% (n = 320,000). P. falciparum luciferase reporter growth, 96 h. AID 504834, 2011. Potency, µM (highest dose often 28.7 µM), without a hit: at the highest dose activity change, negative = inhibition, hits mostly inhibitors; also: potency is read from the fitted curve at half-maximal effect; % is scaled to controls: 0 for no effect and ±100 for the full control effect
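Readout is luminescence from an integrated firefly luciferase in P. falciparum. Red cells, 2% hematocrit and 0.05% parasitemia final, were cultured with compound through two parasite generations (96 hours) at 37 C, 5% CO2.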
Shiga toxin inh – A qHTS for Small Molecule Inhibitors of Shiga Toxin | inhibition, % at 38.7 µM | actives 9.2% (n = 290,000) | Vero cells, Shiga toxin protein synthesis inhibition reporter; in the data active = inhibition mostly above about 28%, no sharp cut-off; inactive = mostly below about 43%; also: 0% is about no effect
SARS PLP yeast – qHTS of Yeast-based Assay for SARS-CoV PLP; S. cerevisiae expressing SARS-CoV PLpro, growth rescue; Potency, µM (doses to about 32.9 µM), inactives show at the highest dose activity, positive = growth rescue, actives largely listed as activators; actives 0.19% (n = 330,000); AID 485353, 2010; calls by dose curve; also: potency is read from the fitted curve at half-maximal effect; 0% is about no effect; nearly all actives have a fitted effect of over 55% in size
Pf growth 48h – Primary qHTS for delayed death inhibitors of the malarial parasite plastid, 48 hour incubation; P. falciparum luciferase growth in erythrocytes, 48 h; Potency, µM (titrated, usually from 28.7 µM), inactives show at the top dose activity change, negative = inhibition, hits mostly inhibitors; actives 5.9% (n = 310,000); also: potency is read from the fitted curve at half-maximal effect; % is scaled to controls: 0 for no effect and ±100 for the full control effect
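Parasite viability was followed by luminescence of a genomically integrated firefly luciferase. Cultures held 0.1% parasitemia at 2% hematocrit (final), incubated under 5% CO2 at 37 C.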
Numbers without * were called inactive; ? = inconclusive; . = no result shown; [ ] = remark or other dose. Sampled rows, rich in hits. Any-hit rate of the full collection: about 19%. Unless noted, calls follow the shape of the dose curve; as a rule, active = well fitted curve in the direction sought with a large enough effect; inconclusive = small, poorly fitted or top-dose-only effect, or another doubt; inactive = no such curve, though single readings can be large; an effect the other way counts as inactive or inconclusive.

SMILES	CHX counter	AMA1-RON2 inh	Pf growth 96h	Shiga toxin inh	SARS PLP yeast	Pf growth 48h
Cc1occc1C(=O)N=Nc1c(O)n(C)c2ccccc12	35.8*	19.9%	332.7%	58.2*	-21.3%	235.7%
CC(=O)Oc1ccc(-c2csc(Nc3ccccn3)n2)cc1	.	2.6%	.	.	.	.
Cc1ccc(S(=O)(=O)N(Cc2ccccc2)c2ccccc2C(=O)N2CCCCC2)cc1	-4.1	-2.8%	-15.9%	-8.5	-7.8%	?
CS(=O)(=O)NCc1nnc(SCC(=O)NC2CCCCC2)n1-c1ccc(F)cc1	-4.4	-8.2%	18.5%	-5.1	0.4%	0.0%
O=S(=O)(Nc1ccc(-n2cnnn2)cc1)c1ccc(Cl)s1	.	-1.5%	.	.	3.3%	.
Cc1ccc(Cn2cc(CN3CC(N(C)C)CS3(=O)=O)nn2)cc1 (stereo not drawn)	.	-4.1%	.	.	.	.
Cc1nc(NC(=S)NC(=O)c2ccco2)sc1C(=O)N(C)C	31.6*	33.9%	5.9%	56.7	2.6%	21.2%
COc1cccc(C(=O)Nc2ccc3c(c2)C(=O)c2ccccc2C3=O)c1	31.1*	-23.5%	?	37.6*	-8.0%	108.4%
CCc1nc2ccc(C(=O)N3CCN(C(=O)c4ccco4)CC3)cn2c1N(C)Cc1nccn1C	.	16.4%	.	.	.	.
COn1c(SCc2cccc(Cl)c2)nc2ccccc2c1=O	-3.3	8.8%	10.4µM*	17.2	-1.2%	?
CCc1ccc(Nc2n[n+](-c3ccccc3)c(-c3ccc(OCc4ccccc4)cc3)s2)cc1	19.0*	0.0%	2.94µM*	13.6	-11.2%	?
COc1ccc(OC)c(NC(=O)Nc2nnc([C@@H]3O[C@H](CO)[C@@H](O)[C@H]3O)s2)c1	.	9.4%	.	.	.	.
COc1ccc(NC(=O)NC23CC4(C)CC(C)(CC(C)(C4)C2)C3)cc1OC	-3.2	-10.8%	?	-16.0	-18.4%	2.62µM*
CNc1ccc([N+](=O)[O-])cc1-c1nc2ccccc2[nH]c1=O	-1.6	17.2%	26.2%	15.8	0.5%	-11.5%
O=C(CN1CCC(C(O)(c2ccccc2)c2ccccc2)CC1)Nc1ccccc1	-5.1	-6.1%	?	2.0	2.2%	10.4µM*
O=[N+]([O-])c1ccc(-c2cn(-c3ccc(Cl)cc3)cn2)cc1	.	-1.3%	.	.	.	.
COc1cccc(=O)c2c(C)n(C)c(C)c12	1.1	?	377.4%	-5.8	-0.4%	5.9%
Cc1cc([N+](=O)[O-])nn1CC(=O)N/N=C/c1ccccc1O	23.8*	101.0%	?	57.5*	0.5%	?
Cc1cc(C(=O)COC(=O)c2ccc3c(c2)NC(=O)CS3)c(C)n1CC1CCCO1 (stereo not drawn)	37.9*	-4.5%	0.0%	55.9*	3.2%	-7.0%
Cc1cc(C(=O)NNC(=S)Nc2cccc(C(F)(F)F)c2)nn1C	18.2*	96.0%	40.7%	32.7	2.7%	18.6%
CCNC(=S)N1CCc2cc(OC)c(OC)cc2C1COc1ccc(F)cc1 (stereo not drawn)	7.4	-7.9%	8.28µM*	-14.8	0.5%	?
O=c1[nH]c(/C=C/c2ccccc2F)nc2ccccc12	34.0*	-5.0%	-29.8%	70.7*	0.9%	154.5%
O=C(NCCN1CCOCC1)c1cnn2c(-c3ccccc3)cc(-c3ccccc3)nc12	-2.6	56.8%	10.4µM*	-26.9	-3.5%	?
CC(C)c1nc2cc(C(=O)N3CCN(c4cnccn4)CC3)ccc2o1	27.3*	-4.7%	11.7µM*	50.5	-7.6%	6.3%
O=C(Nc1ccc(-n2cnnn2)cc1)c1cn2ccccc2n1	22.2*	-1.2%	99.2%	30.4	-0.1%	119.7%
SMILES	CHX counter	AMA1-RON2 inh	Pf growth 96h	Shiga toxin inh	SARS PLP yeast	Pf growth 48h
CC(=O)c1c(C)[nH]c(C(=O)N2CCN(c3ccccn3)CC2)c1C	1.1	0.0%	?	-1.3	-0.2%	21.1%
Nc1c(Br)cc2oc(-c3ccccc3)nc2c1Br	17.8*	-11.1%	273.3%	33.1	14.6%	227.0%
COc1ccc(-c2csc(Nc3cc(C)ccn3)n2)cc1OC	51.1*	-11.9%	4.6%	63.2*	-26.3%	16.6%
COc1ccc(/C=N/NC(=O)c2ccc(Br)cc2)cc1CN1CCOCC1	-1.9	-0.2%	?	-2.1	-0.1%	?
O=CN(c1ccccc1)c1ccc2ccccc2c1	19.1	-21.2%	103.2%	38.8	2.4%	-0.9%
CN(c1ccccc1C(=O)Nc1cccc([N+](=O)[O-])c1)S(C)(=O)=O	-2.7	14.7%	?	-4.2	11.9%	12.0%
COCC(=O)Nc1cc(C(=O)NCCc2ccccc2)ccc1Cl	85.7*	0.0%	218.9%	74.1*	-20.1%	226.9%
NC1=NC2CS(=O)(=O)CC2S1 (stereo not drawn)	-0.8	5.8%	53.3%	-9.1	9.0%	10.2%
COc1cccc(NC(=S)NC(=O)c2cccnc2)c1	17.9*	5.0%	121.5%	39.1*	1.0%	-4.1%
O=C(N/N=C/c1cn(-c2ccccc2)nc1-c1ccccc1)c1ccco1	20.8*	-4.2%	37.3%	42.0*	-0.9%	3.29µM*
COc1ccc(C(=S)N2CCN(c3ccccc3C)CC2)cc1	-1.4	-7.1%	8.28µM*	14.0	10.5%	?
c1ccc2c(CSc3nnc(-c4ccncc4)o3)cccc2c1	1.5	1.0%	?	-7.4	-17.3%	?
CCOC(=O)C1CCCN(C(=O)c2cccs2)CC1 (stereo not drawn)	.	-8.8%	.	.	.	.
O=C(OCc1cc([N+](=O)[O-])cc2c1OCOC2)c1cccnc1SC(F)F	.	-3.6%	-0.4%	.	-1.4%	?
CN(C)CCOC(=O)NCC12CC3CC(CC(C3)C1)C2	6.5	0.0%	27.8%	-8.4	-0.1%	4.5%
NC(=O)C1CCN(C(=O)c2ccc3c(=O)n(Cc4ccco4)c(SCc4ccc([N+](=O)[O-])cc4)nc3c2)CC1	9.9	0.0%	?	-2.4	7.4%	11.7µM*
O=C1CCC(=O)N1CC(O)COc1ccccc1 (stereo not drawn)	-3.0	-2.6%	-12.2%	3.2	0.8%	9.2%
Cc1ccn2c(C(=O)CSc3ccc(Cl)cc3)c(C)nc2c1	-1.3	-0.9%	?	-2.7	-2.3%	?
COc1cccc(NC(=S)Nc2ccc(Br)cc2Cl)c1	19.6*	47.9%	14.4%	31.9	-2.3%	18.5%
COc1cccc(CNC(=O)COc2cc3c(c4oc(=O)cc(C)c24)CCC(C)(C)O3)c1	-2.4	-14.5%	13.1µM*	-0.7	-6.4%	9.28µM*
O=[N+]([O-])c1ccc(OC(F)F)c(/C=N/n2cnnc2)c1	1.5	0.0%	0.0%	-1.9	-1.1%	35.6%
COc1ccc(-c2csc(NC(=O)c3c(C)noc3C)n2)cc1OC	.	-13.2%	.	.	.	.
